# Compound activity (PubChem)
# Most compounds without a hit are left out; they make up all but 1.5% or so of the library.
# BLM helicase inh = Bloom syndrome helicase (human) inhibition. P54132. recombinant BLM DNA unwinding, fluorescence dequenching. Potency, µM (top dose mostly 56.1 µM), for the others: at the top dose activity change, negative = inhibition, usual class: inhibitors. 350,000 tested, 0.2% active;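 note: potency is the fitted concentration of half-maximal effect; plate controls were vehicle for no effect and no enzyme for full effect; nearly all actives have a fitted effect of over 35% in size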
# PI5P4K alpha inh = blocks human PI5P4K alpha kinase activity | AID 652105 | PI5P4Kalpha enzyme, ADP-Glo luminescence, 60 min; hits give low values | max response, % | 330,000 tested, 1.2% active; active = max response of -50% or lower; inconclusive = between -30% and -50%; inactive = -30% or higher; note: value at the top dose of about 77 µM
#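 Controls without substrate or without enzyme flank wells where PI5P4Kalpha converts substrate using 5 microM ATP (final). Incubation lasts 60 minutes at room temperature; ADP formed is read by ADP-Glo luminescence.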
# FEN1 inhibitor = blocks human flap endonuclease 1 | AID 588795 | Recombinant FEN1 flap cleavage, fluorescence, 15 min | 390,000 tested, 0.35% active | Potency, µM (series often up to 114 µM), inactives show top-dose activity change, negative = inhibition, most hits filed as inhibitors | P39748; note: potency is the fitted concentration of half-maximal effect; nearly all actives have a fitted effect of over 65% in size
#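 In this screen, 50 nM flap DNA substrate was added to 10 nM FEN1 pretreated with compound for 15 min at room temperature; cleavage was followed with reads at 0 and 15 min, and Hill fitting gave concentration–response parameters.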
# APE1 inh = APE1 (human) endonuclease inhibition; P27695; recombinant APE1, TAMRA/BHQ-2 abasic DNA cleavage fluorescence; Potency, µM (highest dose often 65.8 µM), inactives show top-dose activity change, negative = inhibition, most hits filed as inhibitors; 350,000 tested, 0.35% active;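 note: potency is the fitted concentration of half-maximal effect; plate controls were vehicle for no effect and reference inhibitor for full effect; nearly all actives have a fitted effect of over 55% in size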
#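 Substrate: short duplex with […] THF abasic site, 5'-TAMRA and 3'-BHQ-2, 50 nM final. APE1 at 0.75 nM, preincubated 15 min RT with compound. Fluorescence increase from first to third read measured activity.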
# RECQ1 inh = inhibitors of human RECQ1 DNA helicase; 240,000 tested, 0.54% active; RECQ1 DNA unwinding, red fluorescence kinetic read; Potency, µM (series often up to 57.3 µM), without a hit: top-dose activity, negative = inhibition, usual class: inhibitors; P46063;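 note: potency is the fitted concentration of half-maximal effect; plate controls were vehicle for no effect and no enzyme for full effect; nearly all actives have a fitted effect of over 30% in size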
#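 50 nM RECQ1T1 preincubated 15 min with compound in Tris pH 8.0 buffer with MgCl2, DTT, Tween-20 and 2.5 ug/ml poly(dI-dC); started with 200 nM TAMRA/BHQ-2 forked duplex and 2 mM ATP. Unwinding read as fluorescence (525/598 nm), two reads 2 h apart.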
# WRN helicase inh = blocks human WRN helicase. WRN helicase unwinding, fluorescent forked duplex, kinetic. Q14191. AID 651768. Potency, µM (titrated, usually from 114 µM), inactives show top-dose activity change, negative = inhibition, hits mostly inhibitors. 360,000 tested, 0.46% active; note: potency is the fitted concentration of half-maximal effect; nearly all actives have a fitted effect of over 55% in size
#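 Screening of the MLSMR collection measured strand separation of a quenched forked DNA duplex (100 nM) by 20 nM WRN with 2 mM ATP, all final. Compounds were preincubated with enzyme 15 min at room temperature.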
# * marks the source's active call; other numbers are inactive results; i = inactive; ? = inconclusive; · = not tested or not shown; [ ] = remark or other dose. Unless noted, calls come from the whole dose curve; as a rule, active = well fitted curve in the direction sought with a large enough effect; inconclusive = small, poorly fitted or top-dose-only effect, or another doubt; inactive = no such curve, though single readings can be large; an effect the other way counts as inactive or inconclusive. Unless noted, % is set by controls: 0 for no effect and ±100 for the full control effect.
SMILES,BLM helicase inh,PI5P4K alpha inh,FEN1 inhibitor,APE1 inh,RECQ1 inh,WRN helicase inh
COc1ccc(N(C)S(=O)(=O)c2ccc3c(c2)CCC(=O)N3)cc1,-6.3%,·,-4.7%,14.1µM*,-3.3%,-10.0%
CCn1c(=O)cc(OCC(=O)O)c2ccccc21,3.1%,?,6.0%,-2.1%,i,4.0%
CC(NC(=O)CSc1n[nH]c(-c2ccccc2Cl)n1)c1nc2ccccc2n1C (configuration not stated),5.1%,·,14.5%,·,·,·
O=C(NNC(=O)c1cc2cc3ccccc3nc2s1)c1ccc(F)cc1,-23.6%,-15.1,-9.5%,6.31µM*,-0.7%,-23.5%[57.1 µM]
CC(C)CC(=O)N1C/C=C\C[C@@H](c2ccc(Cl)cc2)N(Cc2ccc(Cl)cc2)C(=O)[C@@H]1Cc1ccccc1,·,·,1.4%,·,·,·
COc1ccc(CC(=O)NCCc2sc(-c3cccc(F)c3)nc2C)cc1,-0.5%,·,-8.6%,·,·,·
Cc1cc(C)cc(NC(=O)C2CCN(C(=O)c3cnn(-c4ccccc4)c3-n3cccc3)CC2)c1,-14.0%,·,-2.5%,·,·,·
Cc1ccc2c(c1)C(c1ccccc1)C(=O)O2 (configuration not stated),-1.9%,-9.0,-1.7%,-6.1%,-8.2%,?
C=CCn1c(SCc2nc3sc(C(=O)O)c(C)c3c(=O)[nH]2)nnc1-c1ccccc1,-10.3%,-66.7*,-11.9%,14.5%,i,-35.4%[57.1 µM]
O=C(Nc1ccccc1F)C1CCCN(S(=O)(=O)c2ccccc2)C1 (configuration not stated),-1.5%,?,-9.0%,-2.3%,i,79.4µM*
CC(C)NC(=O)c1cnc2sc(N3CCCCCC3)nn2c1=O,-5.0%,·,-2.2%,·,·,·
C=CCN(CC=C)C(=S)Nc1ccc2nsnc2c1,3.55µM*,-2.4,-8.4%,-11.6%,-4.2%,20.6%
O=C(O)c1ccc2c(c1)C(=O)N(Cc1ccccc1)C2=O,-0.7%,-72.8*,4.6%,1.4%,7.1%,-1.5%
O=C(NNc1nc2c(F)cccc2s1)c1cc(=O)c2ccccc2o1,-9.6%,-51.1*,0.6%,-6.3%,-6.8%,-19.1%[57.1 µM]
Cc1ccc(S(=O)(=O)/N=C2/C=C(C3C(=O)CC(C)(C)CC3=O)C(=O)c3ccccc32)cc1,-13.8%,6.4,-16.3%,-5.2%,-7.4%,16.8µM*
COC(=O)[C@H](COC(C)(C)C)NC(=O)O[C@@H]1Cc2cc(Br)ccc2O[C@H]1c1cccc(OC)c1,0.7%,·,·,1.5%,i,·
COc1ccc(-n2sc3ccc(F)cc3c2=O)cc1,·,-86.7*,?,23.1%,·,4.3%
CCCCn1c(SCC(=O)c2ccc(OC)cc2OC)nc2cc(S(N)(=O)=O)ccc21,-19.2%,-54.5*,-11.2%,?,-14.1%,?
O=c1c2ccccc2oc2ccc(NCCCn3ccnc3)cc12,-11.0%,-0.7,?,-4.9%,·,-10.5%
CCc1sc(/C=C(/C#N)C(N)=S)cc1[N+](=O)[O-],-1.7%,-83.3*,-16.1%,?,-9.5%,?
O=C(c1ccc2c(c1)N(Cc1ccc(Cl)cc1)C(=O)c1ccccc1S2(=O)=O)N1CCCCCC1,-9.1%,·,5.9%,·,·,·
COC(=O)c1cccc(NC(=O)Cc2coc3cc(OC)ccc23)c1,-3.9%,·,-18.0%,0.0%,-3.7%,-14.9%
O=C(COC(=O)c1ccc(Br)o1)Nc1ncc([N+](=O)[O-])s1,·,-53.2*,?,6.5%,·,?
O=C(Cc1cccs1)OCC(=O)c1ccco1,-0.1%,?,-30.0%,28.2µM*,-21.4%,?
Cc1[nH]n(-c2ncc(-c3ccccc3)s2)c(=O)c1C(c1ccc(Br)cc1)C(C#N)C#N (configuration not stated),?,-69.7*,?,3.5%,0.3%,?
SMILES,BLM helicase inh,PI5P4K alpha inh,FEN1 inhibitor,APE1 inh,RECQ1 inh,WRN helicase inh
CC(C)C[C@@H](CNCC(=O)[C@H](Cc1c[nH]c2ccccc12)NC(=O)c1[nH]cnc1C(=O)N[C@@H](C)CN)NC(=O)c1nc[nH]c1C(=O)N[C@@H](CC(=O)O)C(=O)O,·,-62.4*,14.1%,·,·,-8.0%
COc1ccc2c(c1)S/C(=C\C(=O)c1ccncc1)N2C,-0.5%,-14.8,-3.7%,-2.5%,17.1%,-7.4%
COc1ccc(-c2nn(-c3ccccc3)cc2C2CC(c3cccs3)=NN2C(=O)CCCC(=O)O)cc1 (configuration not stated),-3.7%,4.9,-2.9%,4.4%,i,-9.9%
NNc1ccc([N+](=O)[O-])c2[nH][nH]c(=O)c12,·,-82.6*,·,·,·,20µM*
COc1ccc(/C=C2\SC(=N)N(c3nccs3)C2=O)cc1OC,-5.2%,-22.7,79.4µM*,-2.3%,-6.0%,-25.0%[57.1 µM]
CCN(CCN(C)Cl)/[N+]([O-])=N/Oc1ccc([N+](=O)[O-])cc1[N+](=O)[O-],·,·,11.8%,·,·,·
COc1cccc(CNC(=O)Cn2ncc3c4ccccc4n(C)c3c2=O)c1,-6.1%,·,15.7%,·,·,·
COc1ccc(C2C(C(=O)Nc3ccccc3OC)=C(C)Nc3c(C(=O)Nc4ccccc4)cnn32)c(OC)c1 (configuration not stated),-0.6%,·,0.6%,·,·,·
COc1cc(-c2oc3ccc(C)cc3c(=O)c2O)cc(OC)c1OC,-7.2%,·,-13.8%,·,·,·
CC(=O)Nc1cccc(C(=O)OCC(=O)c2ccc(S(=O)(=O)N3CCCCC3)cc2)c1,·,-21.4,?,-9.8%,·,5.4%
O=C1[C@H]2CCC=C[C@H]2[C@H](c2cccc(Br)c2)N1Cc1ccccc1,-11.3%[75.6 µM],-53.3*,?,-12.1%,i,-7.1%
O=c1cc(-c2ccccc2)oc2c1ccc1ccccc12,-0.5%,·,·,-1.9%,1.1%,·
O=C(CSc1nnc(-c2ccco2)n1CC1CCCO1)c1ccc(F)cc1 (configuration not stated),-2.9%,?,-4.9%,-1.0%,-1.0%,79.4µM*
Cc1c(C(=O)N/N=C/c2ccc(-c3ccccc3[N+](=O)[O-])o2)sc(N)c1C#N,7.94µM*,-52.7*,10.3%,1.3%,-9.5%,?
O=C(O)c1ccc(NC(=S)NC(=O)c2cccc(COc3ccccc3)c2)cc1,-13.9%,-55.3*,16.2%,-3.7%,-4.6%,-12.5%
CC1CCC(NC(=O)C2(C)Cc3ccccc3C(=O)N2Cc2ccc(F)cc2)CC1 (configuration not stated),-3.4%,·,3.3%,·,·,·
Cc1csc[n+]1CC(=O)c1ccc(I)cc1,·,·,8.7%,·,·,·
CC(=O)Oc1ccc(-c2cc3c(OC(C)=O)cc(OC(C)=O)cc3oc2=O)cc1,·,-55.8*,-3.8%,·,·,-15.8%
Cc1ncnc2nc[nH]c12,·,·,-2.8%,·,·,·
CC1(C)OC(C)(C)/C(=C/Nc2ccc(O)cc2)C1=O,?,-70.3*,-1.3%,13.0%,i,-26.7%[57.1 µM]
COc1ccc(OC)c(Nc2nn3c(=O)c4ccccc4nc3s2)c1,·,·,·,-23.9%,·,·
Cc1nnc(SCc2nc3sc(C(=O)O)c(C)c3c(=O)[nH]2)s1,-11.0%,-61.7*,?,?,9.5%,-22.6%
CS(=O)(=O)c1ccc(-c2csc(N3CCC(C(N)=O)CC3)n2)cc1,·,·,·,-0.9%,·,·
Cc1nc(Nc2nc(-c3ccccc3)cc(=O)[nH]2)nc2ccccc12,·,-10.6,25.1µM*,·,·,-33.7%
